Laboratory results: publication PMC5540273 (PLoS ONE, 2017)

Key:
Conditions in all cases: concentration: 1 μM, replicates: in singlicate; n = 1
PCTK2 = test system: T1, PCTK2
T1 construct: gene CDK17

PCTK3 = test system: T2, PCTK3
T2 construct: gene CDK18

PDGFRA = test system: PDGFRA
PDGFRB = test system: PDGFRB
PDPK1 = test system: PDPK1
PFTAIRE2 = test system: PFTAIRE2
PFTK1 = test system: T3, PFTK1
T3 construct: gene CDK14

PHKG1 = test system: PHKG1
PHKG2 = test system: PHKG2
PIK3C2B = test system: PIK3C2B
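Further: KINOMEscan kinase panel screen.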

For `Cc1cccc(Nc2nc(NCCN)ncc2C(N)=O)c1` [GSK1292139], the “%Inh” value (PCTK2) was 0%, the “%Inh” value (PCTK3) was 0% and the “%Inh” value (PDGFRA) was 51%. For the same compound, the “%Inh” value (PDGFRB) was 89%, the “%Inh” value (PDPK1) was 0% and the “%Inh” value (PFTAIRE2) was 16%. For the same compound, the “%Inh” value (PFTK1) was 0%, the “%Inh” value (PHKG1) was 42% and the “%Inh” value (PHKG2) was 63%. For the same compound, the “%Inh” value (PIK3C2B) was 0%.
For `COc1cccc2c(-c3ccncc3)c(-c3ccc(F)cc3)nn12` [GW468513], the “%Inh” value (PCTK2) was 11%, the “%Inh” value (PCTK3) was 0% and the “%Inh” value (PDGFRA) was 0%. The “%Inh” value (PDGFRB) was 21%, the “%Inh” value (PDPK1) was 10% and the “%Inh” value (PFTAIRE2) was 5%. For the same compound, the “%Inh” value (PFTK1) was 0%, the “%Inh” value (PHKG1) was 18% and the “%Inh” value (PHKG2) was 0%. For the same compound, the “%Inh” value (PIK3C2B) was 0%.
In the case of `Cc1cc(-c2c(-c3ccc(F)cc3)ncn2CCCN2CCOCC2)nc(N)n1` [SB-222517], the “%Inh” value (PCTK2) was 0%, the “%Inh” value (PCTK3) was 0% and the “%Inh” value (PDGFRA) was 0%. The “%Inh” value (PDGFRB) was 16%, the “%Inh” value (PDPK1) was 0% and the “%Inh” value (PFTAIRE2) was 0%. The “%Inh” value (PFTK1) was 0%, the “%Inh” value (PHKG1) was 12% and the “%Inh” value (PHKG2) was 0%. For the same compound, the “%Inh” value (PIK3C2B) was 28%.
`Cc1ccc(NC(=O)c2ccc(Cl)c(Cl)c2)cc1-c1ccc(C(=O)Nc2ccncc2)cc1` [GSK1398460] was tested, and the “%Inh” value (PCTK2) was 0%, the “%Inh” value (PCTK3) was 25% and the “%Inh” value (PDGFRA) was 94.6%. The “%Inh” value (PDGFRB) was 100%, the “%Inh” value (PDPK1) was 27% and the “%Inh” value (PFTAIRE2) was 23%. For the same compound, the “%Inh” value (PFTK1) was 1%, the “%Inh” value (PHKG1) was 0% and the “%Inh” value (PHKG2) was 0%. For the same compound, the “%Inh” value (PIK3C2B) was 0%.
With `N#CC1(c2cccc(C(=O)Nc3cccc(Oc4ccc5nc(NC(=O)C6CC6)sc5n4)c3)c2)CC1` the “%Inh” value (PCTK2) was 0%, the “%Inh” value (PCTK3) was 1% and the “%Inh” value (PDGFRA) was 99.7%. The “%Inh” value (PDGFRB) was 100%, the “%Inh” value (PDPK1) was 49% and the “%Inh” value (PFTAIRE2) was 0%. The “%Inh” value (PFTK1) was 9%, the “%Inh” value (PHKG1) was 0% and the “%Inh” value (PHKG2) was 19%. For the same compound, the “%Inh” value (PIK3C2B) was 0%.
In the case of `CCNc1nccc(-c2c(-c3ccc(F)cc3)ncn2C2CCN(C)CC2)n1`, the “%Inh” value (PCTK2) was 0%, the “%Inh” value (PCTK3) was 0% and the “%Inh” value (PDGFRA) was 0%. For the same compound, the “%Inh” value (PDGFRB) was 0%, the “%Inh” value (PDPK1) was 15% and the “%Inh” value (PFTAIRE2) was 0%. The “%Inh” value (PFTK1) was 1%, the “%Inh” value (PHKG1) was 1% and the “%Inh” value (PHKG2) was 12%. For the same compound, the “%Inh” value (PIK3C2B) was 1%.
With `CCn1cnc2c(NCc3ccccc3)ncnc21` [SKF-96418] the “%Inh” value (PCTK2) was 0%, the “%Inh” value (PCTK3) was 0% and the “%Inh” value (PDGFRA) was 0%. The “%Inh” value (PDGFRB) was 0%, the “%Inh” value (PDPK1) was 0% and the “%Inh” value (PFTAIRE2) was 0%. For the same compound, the “%Inh” value (PFTK1) was 0%, the “%Inh” value (PHKG1) was 0% and the “%Inh” value (PHKG2) was 0%. The “%Inh” value (PIK3C2B) was 0%.
For `CC(C)NCC(Cc1ccccc1)NC(=O)c1cc(Br)c(-c2ccnc3[nH]ccc23)s1.Cl.Cl` (stereo not shown) [GSK1383281], the “%Inh” value (PCTK2) was 13%, the “%Inh” value (PCTK3) was 0% and the “%Inh” value (PDGFRA) was 37%. For the same compound, the “%Inh” value (PDGFRB) was 74%, the “%Inh” value (PDPK1) was 0% and the “%Inh” value (PFTAIRE2) was 0%. For the same compound, the “%Inh” value (PFTK1) was 27%, the “%Inh” value (PHKG1) was 0% and the “%Inh” value (PHKG2) was 16%. The “%Inh” value (PIK3C2B) was 0%.
In the case of `CC(=O)Nc1cn2nc(Oc3cccc(NC(=O)c4cccc(C(F)(F)F)c4)c3)ccc2n1`, the “%Inh” value (PCTK2) was 0%, the “%Inh” value (PCTK3) was 6% and the “%Inh” value (PDGFRA) was 99.6%. For the same compound, the “%Inh” value (PDGFRB) was 100%, the “%Inh” value (PDPK1) was 9% and the “%Inh” value (PFTAIRE2) was 0%. The “%Inh” value (PFTK1) was 3%, the “%Inh” value (PHKG1) was 31% and the “%Inh” value (PHKG2) was 0%. The “%Inh” value (PIK3C2B) was 0%.
With `CSc1ccc(NC2=C(c3ccc(Cl)cc3)C(=O)NC2=O)cc1` [SB-317658] the “%Inh” value (PCTK2) was 0%, the “%Inh” value (PCTK3) was 0% and the “%Inh” value (PDGFRA) was 3%. The “%Inh” value (PDGFRB) was 31%, the “%Inh” value (PDPK1) was 17% and the “%Inh” value (PFTAIRE2) was 4%. The “%Inh” value (PFTK1) was 8%, the “%Inh” value (PHKG1) was 0% and the “%Inh” value (PHKG2) was 0%. The “%Inh” value (PIK3C2B) was 0%.
